Over roughly 33,000 sequences, “E-score (-0.5 to 0.5)” has its median near -0.0034; the highest 2% begin near 0.25. The full list was thinned out, with the highest values kept by preference.
Target: T1, Yap3 (UniProt P38749)
T1 sequence: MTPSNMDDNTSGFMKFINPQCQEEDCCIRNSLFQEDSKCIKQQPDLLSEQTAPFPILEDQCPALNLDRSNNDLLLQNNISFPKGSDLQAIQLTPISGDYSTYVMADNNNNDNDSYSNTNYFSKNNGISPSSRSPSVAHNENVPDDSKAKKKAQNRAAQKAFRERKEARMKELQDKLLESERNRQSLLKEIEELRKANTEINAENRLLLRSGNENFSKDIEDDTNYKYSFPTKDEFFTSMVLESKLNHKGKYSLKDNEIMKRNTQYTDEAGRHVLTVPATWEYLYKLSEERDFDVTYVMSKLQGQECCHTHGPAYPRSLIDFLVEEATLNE
Assay: PBM E-score (8-mer binding enrichment) (E-score (-0.5 to 0.5)); higher = stronger / more preferred TF binding
Details: protein concentration: 100 nM; construct: GST-full length
Procedure, shortened: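 Universal all-10-mer Agilent arrays, double-stranded by primer extension on fresh or once-stripped slides, were probed with about 100-200 nM GST-tagged yeast transcription factors made by PURExpress. Fluorescent anti-GST detected bound protein, and masliner normalised the scans. E-scores from the Universal PBM Analysis Suite were given to each ungapped eight-base word pooled with its reverse complement.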

Sequence	PBM E-score
CACCTCTA	0.158
AGCCGTGC	-0.233
GTATATTA	0.211
CGCGAGAG	-0.0457
ATCCAACC	0.00913
CAATATAG	0.218
GGCTGGGA	-0.103
GAAAACAA	0.199
GTATCAAA	0.187
CGGTAAAA	0.114
CCTTACTC	0.183
TCATGGGA	0.00531
ATATGCGG	0.0287
CGGGTGGC	-0.289
CTACATTA	0.11
ATCGAGTC	-0.0569
ACATTGCC	-0.0211
GCAGATCC	0.0102
ATCTACTA	0.185
TATCTGCA	0.0463
CGTCAATC	0.0678
AACGAGGA	0.0742
GAGAAGCA	-0.118
GCTTACTA	0.237

Sequence	PBM E-score
GTTATAAA	0.283
AGAATAAA	0.261
GTAGTTTA	0.203
AAAATAAC	0.0743
AGCAAGTG	-0.0827
TATTAACA	0.23
ATCACGTG	0.0436
ACAACAGA	-0.0683
CATCGCGA	0.112
TCCTGTCA	-0.0145
TAACCTTA	-0.0831
CTTTAATA	0.285
CTTGTTAA	0.022
ATCGCACC	-0.106
GACTGTCC	-0.203
ATTTATAC	0.302
ATAATAAG	0.194
CCATATTA	0.24
CAAATTAC	0.144
CTTGGTAA	0.101
CATAATAC	0.24
GACTAATC	0.175
AACTATAA	0.186
ATTTCATG	-0.0106

Sequence	PBM E-score
CGCTAACA	0.118
CACATTAG	-0.0914
GATGAGTA	0.181
CCTATTGA	0.0457
TATAACAA	0.265
ATTAACAA	0.282
CCTACCCG	-0.174
AAAATAAA	0.204
ACAAGTTA	0.16
ATTATTTG	0.197
AAGACAAG	0.045
TTAAACAA	-0.026
AATCCGGC	0.0559
CAACGGAA	0.15
ATTGAAAC	0.155
ACATGTAG	0.302
ACAAAAAT	0.298
GAAGAGCA	-0.258
ATAACACA	0.273
ACCCGCAA	-0.239
ACAATTCC	0.0667
AAACATAC	0.0457
CAATTATC	0.273
CGCTGCTC	-0.133

Sequence	PBM E-score
AAACGGAC	-0.155
CGAATCGA	0.301
ATATCAAT	0.268
AGAATTCT	0.124
ACGACCTG	-0.18
GATATATA	0.271
GTAATTAA	0.259
CTGTATTA	0.258
ATTACTCG	0.23
CGTTTATA	0.28
AATGGAAT	0.275
ATATCACG	0.181
AACACTGC	0.186
AAGTGGGT	0.0584
ACCCCTTC	-0.182
ACGCCGCG	-0.0869
AAGGACAC	-0.0338
ATAAAATA	0.298
GTTACTCA	0.161
AGTCGCGA	0.272
GTATCTTA	0.267
AAAGGGCG	-0.0936

Reference: the supplement of paper PMC3334620
